Assay results published in PubChem BioAssay.

The compounds below were run against Fibroblast growth factor 10 (Homo sapiens) (UniProt O15520) (assay: compounds binding fibroblast growth factor 10 – biochemical, small-molecule microarray, 635 nm fluorescence, primary screen (AID 1102)). Conditions: FGF10 binding, fluorescence 635 nm, higher = more signal.
Fibroblast growth factor 10 (Homo sapiens), sequence (O15520 whole entry, looked up): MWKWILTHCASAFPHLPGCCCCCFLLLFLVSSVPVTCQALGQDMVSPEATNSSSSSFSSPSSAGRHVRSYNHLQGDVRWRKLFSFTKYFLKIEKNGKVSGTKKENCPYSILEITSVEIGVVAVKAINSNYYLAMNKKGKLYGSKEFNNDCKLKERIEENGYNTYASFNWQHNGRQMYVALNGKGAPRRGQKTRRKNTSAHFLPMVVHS
With `CCCCC(=C=CC[C@@H](O)c1ccccc1OCCO)CCO` the composite z-score was 0.209. Work on `COc1ccc(C(O)C2C=CC3C(=O)NC(=O)C3N2Nc2ccccn2)c2ccccc12` (stereo unspecified) yielded a composite z-score of 0.392. `COc1cc(CO)cc(I)c1O[C@H]1C=C(C(=O)NCCO)C[C@@H](N(CCN2CCOCC2)C(=O)C2CCOC2)[C@@H]1O` (stereo partly specified) showed a composite z-score of 1.29. `COC(=O)[C@@]1(Cc2ccc(F)cc2)[C@H]2c3cc(C(=O)N(C)C)n(Cc4ccc(S(C)(=O)=O)cc4)c3C[C@H]2CN1C(=O)c1ccccc1` was tested, and the composite z-score was 1.35. `CC(=O)n1cc(C(O)C2C=CC3C(=O)N(C)C(=O)C3N2Nc2ccccc2)c2ccccc21` (stereo unspecified) gave a composite z-score of 1.17. In the case of `O=C1O[C@H](c2ccccc2)[C@H](c2ccccc2)N2[C@H]1[C@@H](C(=O)NC[C@H](O)c1ccccc1)[C@]1(C(=O)Nc3ccccc31)[C@H]2c1ccc(OCCO)cc1`, the composite z-score is reported as 0.745. In the case of `C=C(CCCC)C(=O)CC[C@H](OC(C)=O)c1cccc(OCCO)c1`, the composite z-score is reported as -0.633. For `COCCOC(=O)N1C(=O)[C@@]2(c3cc(C#CC4=CCCCC4)ccc31)[C@H](C(=O)Nc1nc3ccccc3s1)[C@H]1C(=O)O[C@H](c3ccccc3)[C@H](c3ccccc3)N1[C@@H]2c1ccccc1OCCO`, the composite z-score was 1.33. Work on `CN1C(=O)C2C=CC(C(O)c3cc(C(F)(F)F)cc(C(F)(F)F)c3)N(N3CCCCC3)C2C1=O` (stereo unspecified) yielded a composite z-score of 0.246. Work on `CN(C)C(=O)[C@@]1(Cc2ccccc2)N=C(c2ccc(OCCCO)cc2)O[C@H]1c1ccccc1N=[N+]=[N-]` yielded a composite z-score of 1.36. For `[N-]=[N+]=NCc1ccccc1[C@@H]1OC(c2ccc(OCCCO)cc2)=N[C@]1(CCS(=O)(=O)c1ccccc1)C(=O)NCc1ccccc1`, the composite z-score was 1.25. With `CCOC(=O)[C@H]1C/C=C/C[C@H](C(=O)OCC)C(=O)O[C@H]2[C@@H](OC)O[C@H](CO)[C@@H](OC(=O)Nc3ccc(C#N)cc3)[C@@H]2OC1=O` the composite z-score was 0.322. With `C#CCN(Cc1ccccc1Br)C(/C=C/c1ccccc1)CO` (stereo unspecified) the composite z-score was 0.168. `CC(C)[C@@H](CO)NC(=O)[C@H]1[C@@H](c2ccccc2)N(c2ccccc2)O[C@@H]1C` showed a composite z-score of -0.123. For `[N-]=[N+]=Nc1ccccc1C[C@]1(C(=O)NCC(O)CO)N=C(c2ccc(OCCCO)cc2)O[C@H]1c1ccccc1N=[N+]=[N-]` (stereo partly specified), the composite z-score was -0.255. Compound `C=CC[C@]1(C(=O)NCCCOC)N=C(c2ccc(OCCCO)cc2)O[C@H]1c1ccccc1N=[N+]=[N-]` has a composite z-score of 1.44. In the case of `C=CCOC(=O)[C@H]1[C@@H]2C(=O)O[C@@H](c3ccccc3)[C@@H](c3ccccc3)N2[C@@H](c2ccc(OCCOC(=O)[C@H]3C[C@H]4C(=O)N5CCC[C@H]5C(=O)N4[C@H]3c3ccc(O)cc3)cc2)[C@]12C(=O)Nc1ccccc12`, the composite z-score is reported as 1.47. For `CN(C)CCCCCCNC(=O)[C@@H]1C[C@@H]2C(=O)N[C@@H](CCCCN)C(=O)N2[C@@H]1c1cccc(OCCO)c1`, the composite z-score was 1.59. Work on `COCCOC(=O)N1C(=O)[C@@]2(c3cc(C#Cc4ccc(OC)cc4)ccc31)[C@H](C(N)=O)[C@H]1C(=O)O[C@H](c3ccccc3)[C@H](c3ccccc3)N1[C@@H]2c1ccccc1OCCO` yielded a composite z-score of 1.12. `CCOC(=O)[C@H]1C/C=C/C[C@H](C(=O)OCC)C(=O)O[C@H]2[C@@H](OC)O[C@H](CO)[C@@H](OC(=O)Nc3cccc(F)c3)[C@@H]2OC1=O` showed a composite z-score of 0.687. Work on `CN1C(=O)C2C=CC(C(O)C3CC=CCC3)N(NC(=O)OC(C)(C)C)C2C1=O` (stereo unspecified) yielded a composite z-score of 0.796. Compound `COc1ccc(CCNC(=O)[C@@]2(Sc3ccc(C)cc3)CC(=O)N(C3CCCCC3)[C@@H]2c2ccc(CO)cc2I)cc1` has a composite z-score of 0.724. For `COc1ccc(CCNC(=O)[C@@H]2c3ccccc3C(=O)N(C3Cc4ccccc4C3)[C@H]2c2ccc(CO)cc2)cc1`, the composite z-score was 0.0846. `CO[C@H]1O[C@H](CO)[C@@H](OC(=O)Nc2ccc(Br)cc2)[C@H](OC(=O)c2cc3ccccc3[nH]2)[C@H]1OC(=O)c1cc2ccccc2[nH]1` gave a composite z-score of 1.19. For `C=CCOC(=O)[C@H]1[C@@H]2C(=O)O[C@@H](c3ccccc3)[C@@H](c3ccccc3)N2[C@@H](c2ccc(OCCOC(=O)[C@H]3C[C@H]4C(=O)N[C@@H](CC(C)C)C(=O)N4[C@H]3c3ccc(O)cc3)cc2)[C@]12C(=O)Nc1ccc(I)cc12`, the composite z-score was 1.4. `O=C(NCC(F)(F)F)[C@@H]1c2ccccc2C(=O)N(C2CCCCC2)[C@H]1c1ccc(CO)cc1` was tested, and the composite z-score was 0.0573. For `CCCC=C(CCC)[C@@H](NC(=O)Oc1ccc(F)cc1)c1ccc(C(=O)OC)cc1`, the composite z-score was 0.441. For `COC(=O)c1c(CC[C@@H](CO)NC(=O)N2CCC[C@H]2Cn2cc(-c3ccccn3)nn2)oc(C(C)=O)c1C(=O)OC`, the composite z-score was 0.0437. Compound `CC(C)(C)OC(=O)CC[C@]1(C(=O)O)N=C(c2ccc(OCCCO)cc2)O[C@H]1c1ccccc1N=[N+]=[N-]` has a composite z-score of 0.443. In the case of `COC(=O)C(CC#Cc1ccc2c(c1)[C@]1(C(=O)N2)[C@H](C(=O)O)[C@H]2C(=O)O[C@H](c3ccccc3)[C@H](c3ccccc3)N2[C@@H]1c1ccc(O)cc1)C(=O)OC`, the composite z-score is reported as 0.284. `COCCOC(=O)N1C(=O)[C@@]2(c3cc(C#Cc4ccc(OC)cc4)ccc31)[C@H](c1ccc(O)cc1)N1[C@H](c3ccccc3)[C@H](c3ccccc3)OC(=O)[C@H]1[C@@H]2C(=O)NC[C@H](O)c1ccccc1` was tested, and the composite z-score was 1.42. `CN1C(=O)C2C=CC(C(O)c3cccs3)N(Nc3ccccc3)C2C1=O` (stereo unspecified) was tested, and the composite z-score was 0.765. Compound `CC(C)(C)OC(=O)CC[C@@]1(C(=O)NCC(O)CO)N=C(c2ccc(OCCCO)cc2)O[C@@H]1c1ccccc1N=[N+]=[N-]` (stereo partly specified) has a composite z-score of 1.36. With `C[C@@H]1ON(c2cccc(C(=O)OC(C)(C)C)c2)[C@H](c2ccc(Br)cc2)[C@H]1C(=O)N1C(=O)OC[C@H]1Cc1ccccc1` the composite z-score was 1.15. `COc1ccc(C(=O)Nc2ccc(CN3C(=O)[C@@]4(O[C@@H](CCn5cc([C@H](O)c6ccccc6)nn5)[C@H]([Si](C)(C)c5ccc(OC)cc5)[C@H]4C)c4ccccc43)cc2)cc1` was tested, and the composite z-score was -0.0022. Work on `CC(C)c1ccc(NN2C(C(O)c3cc(C(F)(F)F)cc(C(F)(F)F)c3)C=CC3C(=O)N(c4ccccc4)C(=O)C32)cc1` (stereo unspecified) yielded a composite z-score of -0.329.
